Measurements as given in ChEMBL document CHEMBL1961873, “Compounds: GSK PKIS; Assays: Nanosyn kinase panel” (2012).

Legend:
[1] = target: T1, Serine/threonine-protein kinase Nek9 (Homo sapiens) (UniProt Q8TD19); settings: at 1 µM;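 note: each value is a mean percent inhibition of NEK9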
T1 sequence (whole entry): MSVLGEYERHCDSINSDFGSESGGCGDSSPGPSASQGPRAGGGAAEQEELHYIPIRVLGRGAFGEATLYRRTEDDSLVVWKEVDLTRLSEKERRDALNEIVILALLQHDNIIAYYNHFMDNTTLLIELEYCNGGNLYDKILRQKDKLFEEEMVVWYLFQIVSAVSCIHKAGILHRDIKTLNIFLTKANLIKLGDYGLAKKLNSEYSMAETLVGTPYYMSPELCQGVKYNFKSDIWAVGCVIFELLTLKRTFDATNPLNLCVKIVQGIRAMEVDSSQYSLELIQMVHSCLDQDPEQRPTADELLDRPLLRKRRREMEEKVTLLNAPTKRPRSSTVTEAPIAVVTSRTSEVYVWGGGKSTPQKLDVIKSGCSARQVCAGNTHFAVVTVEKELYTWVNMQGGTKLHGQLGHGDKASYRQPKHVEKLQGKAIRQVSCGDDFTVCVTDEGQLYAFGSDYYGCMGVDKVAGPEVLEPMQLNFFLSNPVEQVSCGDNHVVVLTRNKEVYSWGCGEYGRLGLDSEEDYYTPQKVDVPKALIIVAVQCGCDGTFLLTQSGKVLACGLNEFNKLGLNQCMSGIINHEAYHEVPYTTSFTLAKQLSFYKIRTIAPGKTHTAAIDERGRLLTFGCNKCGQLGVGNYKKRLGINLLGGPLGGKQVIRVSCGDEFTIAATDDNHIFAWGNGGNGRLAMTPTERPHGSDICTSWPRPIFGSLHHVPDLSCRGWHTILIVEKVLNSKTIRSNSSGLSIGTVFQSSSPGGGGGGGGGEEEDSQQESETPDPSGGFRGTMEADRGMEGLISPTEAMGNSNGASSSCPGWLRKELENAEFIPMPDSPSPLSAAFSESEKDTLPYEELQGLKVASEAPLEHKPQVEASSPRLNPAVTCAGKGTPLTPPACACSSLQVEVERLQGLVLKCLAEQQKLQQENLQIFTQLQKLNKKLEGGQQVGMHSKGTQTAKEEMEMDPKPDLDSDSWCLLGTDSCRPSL

[2] = target: Serine/threonine-protein kinase PLK1 (Homo sapiens) (UniProt P53350); settings: at 0.1 µM
[3] = target: Serine/threonine-protein kinase PLK1 (Homo sapiens) (UniProt P53350); settings: at 1 µM
[4] = target: T2, Dual specificity protein kinase TTK (Homo sapiens) (UniProt P33981); settings: at 0.1 µM
T2 sequence (whole entry): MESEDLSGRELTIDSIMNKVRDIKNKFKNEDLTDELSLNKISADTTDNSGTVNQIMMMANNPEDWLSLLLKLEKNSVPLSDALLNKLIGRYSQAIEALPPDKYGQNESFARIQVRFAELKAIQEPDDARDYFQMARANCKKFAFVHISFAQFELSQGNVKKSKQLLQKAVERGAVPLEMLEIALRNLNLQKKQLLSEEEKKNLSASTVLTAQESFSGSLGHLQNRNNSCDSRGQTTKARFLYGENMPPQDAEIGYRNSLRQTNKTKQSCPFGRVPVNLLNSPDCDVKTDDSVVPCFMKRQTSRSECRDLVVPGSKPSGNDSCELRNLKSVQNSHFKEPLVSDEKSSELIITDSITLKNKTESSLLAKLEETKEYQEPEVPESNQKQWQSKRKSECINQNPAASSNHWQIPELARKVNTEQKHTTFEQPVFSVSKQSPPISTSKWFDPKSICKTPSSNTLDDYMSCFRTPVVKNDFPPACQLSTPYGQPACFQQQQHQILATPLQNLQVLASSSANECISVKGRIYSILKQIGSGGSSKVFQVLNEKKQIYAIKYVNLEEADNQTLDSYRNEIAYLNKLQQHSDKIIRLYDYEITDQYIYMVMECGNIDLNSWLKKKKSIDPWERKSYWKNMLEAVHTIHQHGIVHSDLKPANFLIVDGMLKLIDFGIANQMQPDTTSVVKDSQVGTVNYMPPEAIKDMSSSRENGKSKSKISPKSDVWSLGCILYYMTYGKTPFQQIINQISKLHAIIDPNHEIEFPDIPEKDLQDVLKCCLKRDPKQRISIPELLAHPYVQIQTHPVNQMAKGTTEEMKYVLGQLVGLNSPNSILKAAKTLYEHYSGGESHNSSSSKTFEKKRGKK

[5] = system: T3, Receptor-type tyrosine-protein kinase FLT3 (Homo sapiens), P36888 [D835Y]; settings: at 1 µM
T3 sequence (whole entry): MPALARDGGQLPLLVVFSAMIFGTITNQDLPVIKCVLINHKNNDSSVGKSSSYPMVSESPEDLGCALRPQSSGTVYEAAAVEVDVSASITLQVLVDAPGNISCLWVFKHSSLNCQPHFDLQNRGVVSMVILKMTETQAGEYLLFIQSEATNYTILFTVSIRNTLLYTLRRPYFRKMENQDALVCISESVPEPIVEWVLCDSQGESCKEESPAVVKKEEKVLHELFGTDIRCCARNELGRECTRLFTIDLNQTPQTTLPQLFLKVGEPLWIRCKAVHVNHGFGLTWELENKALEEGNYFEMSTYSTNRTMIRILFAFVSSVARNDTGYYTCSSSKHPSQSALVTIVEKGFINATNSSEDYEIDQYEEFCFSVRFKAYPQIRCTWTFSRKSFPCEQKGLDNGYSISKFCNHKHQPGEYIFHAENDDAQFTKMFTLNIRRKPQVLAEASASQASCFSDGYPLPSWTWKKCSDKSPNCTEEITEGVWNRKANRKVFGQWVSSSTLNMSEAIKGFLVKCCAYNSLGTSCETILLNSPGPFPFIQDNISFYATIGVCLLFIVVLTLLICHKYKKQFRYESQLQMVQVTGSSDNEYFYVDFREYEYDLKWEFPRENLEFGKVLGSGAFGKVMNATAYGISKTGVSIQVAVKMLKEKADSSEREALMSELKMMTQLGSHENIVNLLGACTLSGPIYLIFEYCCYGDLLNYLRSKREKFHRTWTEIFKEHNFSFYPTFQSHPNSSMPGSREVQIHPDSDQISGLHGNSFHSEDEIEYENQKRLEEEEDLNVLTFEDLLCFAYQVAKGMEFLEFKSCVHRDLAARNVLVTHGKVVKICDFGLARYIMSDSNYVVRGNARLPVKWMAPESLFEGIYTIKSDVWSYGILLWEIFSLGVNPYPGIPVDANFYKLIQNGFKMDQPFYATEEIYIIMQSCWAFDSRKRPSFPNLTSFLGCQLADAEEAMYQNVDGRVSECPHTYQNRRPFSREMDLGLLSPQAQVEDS

[6] = target: Vascular endothelial growth factor receptor 3 (Homo sapiens) (UniProt P35916); settings: at 0.1 µM
Sequence of Vascular endothelial growth factor receptor 3 (Homo sapiens) (P35916 whole entry): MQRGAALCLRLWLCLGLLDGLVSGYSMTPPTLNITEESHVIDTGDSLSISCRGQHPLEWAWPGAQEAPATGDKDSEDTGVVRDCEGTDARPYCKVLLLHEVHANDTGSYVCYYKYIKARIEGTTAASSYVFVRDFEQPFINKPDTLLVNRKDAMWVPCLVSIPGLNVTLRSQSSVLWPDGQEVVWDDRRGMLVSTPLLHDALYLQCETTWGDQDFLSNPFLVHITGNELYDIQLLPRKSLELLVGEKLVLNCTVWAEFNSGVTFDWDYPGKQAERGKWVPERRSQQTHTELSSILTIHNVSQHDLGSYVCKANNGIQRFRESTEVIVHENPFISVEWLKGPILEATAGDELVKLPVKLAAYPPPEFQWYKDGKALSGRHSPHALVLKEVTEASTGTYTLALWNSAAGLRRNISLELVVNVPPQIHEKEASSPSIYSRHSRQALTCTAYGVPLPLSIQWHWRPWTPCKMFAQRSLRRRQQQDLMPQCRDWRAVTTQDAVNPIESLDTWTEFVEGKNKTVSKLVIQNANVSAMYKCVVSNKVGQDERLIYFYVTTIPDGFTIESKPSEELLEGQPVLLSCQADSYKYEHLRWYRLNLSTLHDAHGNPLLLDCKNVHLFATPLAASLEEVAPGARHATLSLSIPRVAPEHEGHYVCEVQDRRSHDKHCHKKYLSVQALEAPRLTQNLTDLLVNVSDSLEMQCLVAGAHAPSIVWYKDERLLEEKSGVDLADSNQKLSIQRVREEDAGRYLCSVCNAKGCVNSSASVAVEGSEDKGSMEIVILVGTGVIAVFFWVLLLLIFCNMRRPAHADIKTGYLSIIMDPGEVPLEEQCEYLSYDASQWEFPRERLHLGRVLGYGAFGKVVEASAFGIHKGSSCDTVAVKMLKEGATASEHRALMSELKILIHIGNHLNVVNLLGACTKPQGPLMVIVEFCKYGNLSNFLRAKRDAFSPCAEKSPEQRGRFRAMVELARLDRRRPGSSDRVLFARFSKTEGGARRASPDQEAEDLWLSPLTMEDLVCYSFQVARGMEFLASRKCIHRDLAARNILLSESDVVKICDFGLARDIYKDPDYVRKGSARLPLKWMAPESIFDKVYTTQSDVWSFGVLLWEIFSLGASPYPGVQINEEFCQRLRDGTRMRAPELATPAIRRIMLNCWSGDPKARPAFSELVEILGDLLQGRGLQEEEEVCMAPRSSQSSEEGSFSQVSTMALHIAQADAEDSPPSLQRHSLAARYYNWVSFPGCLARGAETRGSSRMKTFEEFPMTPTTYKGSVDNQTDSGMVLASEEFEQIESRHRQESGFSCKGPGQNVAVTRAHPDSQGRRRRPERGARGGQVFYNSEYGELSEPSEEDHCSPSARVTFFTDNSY

[7] = target: Vascular endothelial growth factor receptor 3 (Homo sapiens) (UniProt P35916); settings: at 1 µM
[8] = target: Macrophage colony-stimulating factor 1 receptor (Homo sapiens) (UniProt P07333); settings: at 0.1 µM
Sequence of Macrophage colony-stimulating factor 1 receptor (Homo sapiens) (P07333 whole entry): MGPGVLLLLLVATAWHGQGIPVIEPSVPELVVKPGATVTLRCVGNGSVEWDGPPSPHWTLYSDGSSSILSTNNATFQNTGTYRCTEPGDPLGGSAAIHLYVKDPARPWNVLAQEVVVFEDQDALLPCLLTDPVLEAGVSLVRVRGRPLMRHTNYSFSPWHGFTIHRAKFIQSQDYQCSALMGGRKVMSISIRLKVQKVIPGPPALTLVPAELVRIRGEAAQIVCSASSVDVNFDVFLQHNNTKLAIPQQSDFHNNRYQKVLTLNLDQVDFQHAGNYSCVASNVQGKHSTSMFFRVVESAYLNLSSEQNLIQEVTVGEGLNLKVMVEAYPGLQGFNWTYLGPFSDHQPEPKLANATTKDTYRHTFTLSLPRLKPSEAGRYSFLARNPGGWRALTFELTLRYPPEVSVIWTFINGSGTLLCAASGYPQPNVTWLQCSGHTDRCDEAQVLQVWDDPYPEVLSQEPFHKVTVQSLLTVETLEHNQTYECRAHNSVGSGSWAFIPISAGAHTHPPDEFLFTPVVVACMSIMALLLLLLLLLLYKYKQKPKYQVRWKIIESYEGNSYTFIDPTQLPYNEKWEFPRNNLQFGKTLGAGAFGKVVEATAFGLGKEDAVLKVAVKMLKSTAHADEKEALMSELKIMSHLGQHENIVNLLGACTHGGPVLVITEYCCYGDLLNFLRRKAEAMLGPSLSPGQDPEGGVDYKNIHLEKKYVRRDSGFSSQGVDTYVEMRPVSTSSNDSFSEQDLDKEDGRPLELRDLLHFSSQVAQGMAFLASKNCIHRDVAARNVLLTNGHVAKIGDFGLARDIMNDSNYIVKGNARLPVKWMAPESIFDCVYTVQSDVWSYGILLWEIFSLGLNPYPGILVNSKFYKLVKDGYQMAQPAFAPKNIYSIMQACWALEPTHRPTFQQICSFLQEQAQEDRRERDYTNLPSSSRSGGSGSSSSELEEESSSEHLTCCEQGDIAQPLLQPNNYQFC

[9] = target: Macrophage colony-stimulating factor 1 receptor (Homo sapiens) (UniProt P07333); settings: at 1 µM
[10] = target: Tyrosine-protein kinase Fyn (Homo sapiens) (UniProt P06241); settings: at 0.1 µM
Sequence of Tyrosine-protein kinase Fyn (Homo sapiens) (P06241 2-537 limits assumed): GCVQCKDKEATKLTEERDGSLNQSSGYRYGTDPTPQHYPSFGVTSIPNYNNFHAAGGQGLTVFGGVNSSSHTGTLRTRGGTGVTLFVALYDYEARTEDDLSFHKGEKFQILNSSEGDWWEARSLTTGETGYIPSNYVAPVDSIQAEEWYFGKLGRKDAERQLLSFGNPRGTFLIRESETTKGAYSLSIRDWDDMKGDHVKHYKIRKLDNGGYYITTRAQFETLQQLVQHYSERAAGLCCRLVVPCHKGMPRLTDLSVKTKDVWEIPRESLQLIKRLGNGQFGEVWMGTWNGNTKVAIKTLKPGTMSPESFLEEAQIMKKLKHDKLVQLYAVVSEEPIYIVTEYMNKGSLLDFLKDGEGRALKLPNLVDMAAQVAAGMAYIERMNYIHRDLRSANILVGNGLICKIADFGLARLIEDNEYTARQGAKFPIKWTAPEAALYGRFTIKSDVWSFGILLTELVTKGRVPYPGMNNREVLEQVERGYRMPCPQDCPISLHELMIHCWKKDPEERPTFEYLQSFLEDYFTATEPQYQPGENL

[11] = target: Tyrosine-protein kinase Fyn (Homo sapiens) (UniProt P06241); settings: at 1 µM
[12] = target: Tyrosine-protein kinase HCK (Homo sapiens) (UniProt P08631); settings: at 0.1 µM
Sequence of Tyrosine-protein kinase HCK (Homo sapiens) (P08631 2-526 limits assumed): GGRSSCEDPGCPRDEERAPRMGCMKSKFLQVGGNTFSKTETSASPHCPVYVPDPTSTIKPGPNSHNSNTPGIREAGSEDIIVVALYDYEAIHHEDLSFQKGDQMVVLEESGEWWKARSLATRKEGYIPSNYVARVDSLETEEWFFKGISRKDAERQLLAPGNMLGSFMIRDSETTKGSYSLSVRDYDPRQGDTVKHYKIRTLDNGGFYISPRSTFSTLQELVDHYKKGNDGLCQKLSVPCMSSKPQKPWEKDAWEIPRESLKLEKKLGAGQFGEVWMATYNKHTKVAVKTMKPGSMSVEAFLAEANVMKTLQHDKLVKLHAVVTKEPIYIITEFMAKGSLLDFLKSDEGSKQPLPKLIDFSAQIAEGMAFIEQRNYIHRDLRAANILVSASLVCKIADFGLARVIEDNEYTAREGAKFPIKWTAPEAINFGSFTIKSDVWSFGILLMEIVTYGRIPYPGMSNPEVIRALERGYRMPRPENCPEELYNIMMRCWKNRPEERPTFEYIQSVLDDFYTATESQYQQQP

[13] = target: Tyrosine-protein kinase HCK (Homo sapiens) (UniProt P08631); settings: at 1 µM
[14] = target: Insulin-like growth factor 1 receptor (Homo sapiens) (UniProt P08069); settings: at 0.1 µM
[15] = target: Insulin-like growth factor 1 receptor (Homo sapiens) (UniProt P08069); settings: at 1 µM
[16] = target: Insulin receptor (Homo sapiens) (UniProt P06213); settings: at 0.1 µM
Sequence of Insulin receptor (Homo sapiens) (P06213 28-758 limits assumed): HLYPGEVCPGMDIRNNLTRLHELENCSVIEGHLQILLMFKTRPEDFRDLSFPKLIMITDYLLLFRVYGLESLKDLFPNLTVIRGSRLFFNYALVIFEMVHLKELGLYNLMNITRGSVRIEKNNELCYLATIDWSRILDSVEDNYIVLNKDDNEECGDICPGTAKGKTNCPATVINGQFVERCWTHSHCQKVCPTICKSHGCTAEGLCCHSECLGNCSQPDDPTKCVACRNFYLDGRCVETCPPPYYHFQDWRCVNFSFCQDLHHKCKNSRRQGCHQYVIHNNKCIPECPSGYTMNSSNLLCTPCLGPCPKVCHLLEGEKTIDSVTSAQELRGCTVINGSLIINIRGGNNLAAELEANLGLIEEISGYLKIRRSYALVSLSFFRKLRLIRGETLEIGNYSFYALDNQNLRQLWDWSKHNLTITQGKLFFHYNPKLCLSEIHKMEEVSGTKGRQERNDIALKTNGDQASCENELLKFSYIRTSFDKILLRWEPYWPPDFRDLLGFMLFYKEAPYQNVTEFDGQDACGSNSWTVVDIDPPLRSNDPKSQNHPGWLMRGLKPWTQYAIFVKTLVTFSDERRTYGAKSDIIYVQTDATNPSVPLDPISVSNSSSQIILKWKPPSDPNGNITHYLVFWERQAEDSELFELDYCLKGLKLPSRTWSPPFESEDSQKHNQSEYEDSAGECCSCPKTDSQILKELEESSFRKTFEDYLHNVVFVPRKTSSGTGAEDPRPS
Sequence of Insulin receptor (Homo sapiens) (P06213 763-1382 limits assumed): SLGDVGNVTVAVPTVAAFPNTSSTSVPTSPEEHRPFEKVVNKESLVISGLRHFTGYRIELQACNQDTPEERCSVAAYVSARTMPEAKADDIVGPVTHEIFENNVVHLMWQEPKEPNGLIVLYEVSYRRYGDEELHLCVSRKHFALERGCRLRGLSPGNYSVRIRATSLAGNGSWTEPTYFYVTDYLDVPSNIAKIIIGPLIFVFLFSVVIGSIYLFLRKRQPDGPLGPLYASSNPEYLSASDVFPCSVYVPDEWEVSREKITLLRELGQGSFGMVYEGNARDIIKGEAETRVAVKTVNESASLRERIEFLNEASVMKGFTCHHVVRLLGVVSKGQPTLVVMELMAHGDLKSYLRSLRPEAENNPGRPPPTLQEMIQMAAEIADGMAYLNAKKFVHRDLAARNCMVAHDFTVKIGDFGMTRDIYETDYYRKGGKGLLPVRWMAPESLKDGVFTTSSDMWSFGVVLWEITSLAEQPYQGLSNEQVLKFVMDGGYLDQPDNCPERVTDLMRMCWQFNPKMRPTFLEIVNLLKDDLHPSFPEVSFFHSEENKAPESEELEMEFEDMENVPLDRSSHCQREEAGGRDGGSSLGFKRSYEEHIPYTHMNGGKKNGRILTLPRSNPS

[17] = target: Insulin receptor (Homo sapiens) (UniProt P06213); settings: at 1 µM
[18] = target: Insulin receptor-related protein (Homo sapiens) (UniProt P14616); settings: at 0.1 µM
[19] = target: Insulin receptor-related protein (Homo sapiens) (UniProt P14616); settings: at 1 µM
[20] = target: T4, Tyrosine-protein kinase ITK/TSK (Homo sapiens) (UniProt Q08881); settings: at 0.1 µM;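 note: mean percent inhibition of ITK from the GSK PKIS screen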
T4 sequence (whole entry): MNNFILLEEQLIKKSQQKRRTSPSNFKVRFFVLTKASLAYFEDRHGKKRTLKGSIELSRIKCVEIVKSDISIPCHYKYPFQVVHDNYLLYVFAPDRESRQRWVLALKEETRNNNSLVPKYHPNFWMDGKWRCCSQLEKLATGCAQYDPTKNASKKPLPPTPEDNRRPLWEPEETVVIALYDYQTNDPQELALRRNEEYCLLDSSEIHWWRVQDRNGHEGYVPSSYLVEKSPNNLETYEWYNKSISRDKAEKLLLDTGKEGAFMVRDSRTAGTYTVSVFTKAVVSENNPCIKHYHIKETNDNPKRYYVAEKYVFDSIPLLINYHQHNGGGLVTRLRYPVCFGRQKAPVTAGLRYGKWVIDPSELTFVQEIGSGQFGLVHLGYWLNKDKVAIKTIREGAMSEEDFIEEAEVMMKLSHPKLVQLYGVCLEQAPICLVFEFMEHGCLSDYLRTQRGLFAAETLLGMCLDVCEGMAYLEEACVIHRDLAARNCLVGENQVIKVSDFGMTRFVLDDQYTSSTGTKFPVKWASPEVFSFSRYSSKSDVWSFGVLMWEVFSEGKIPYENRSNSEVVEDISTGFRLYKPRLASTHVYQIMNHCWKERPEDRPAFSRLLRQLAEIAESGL

| SMILES | inhibition [1] [%] | inhibition [2] [%] | inhibition [3] [%] | inhibition [4] [%] | inhibition [5] [%] | inhibition [6] [%] | inhibition [7] [%] | inhibition [8] [%] | inhibition [9] [%] | inhibition [10] [%] | inhibition [11] [%] | inhibition [12] [%] | inhibition [13] [%] | inhibition [14] [%] | inhibition [15] [%] | inhibition [16] [%] | inhibition [17] [%] | inhibition [18] [%] | inhibition [19] [%] | inhibition [20] [%] |
| --- | --- | --- | --- | --- | --- | --- | --- | --- | --- | --- | --- | --- | --- | --- | --- | --- | --- | --- | --- | --- |
| CN(c1ccc(NC(=O)NCCN2CCOCC2)cc1)c1ccnc(Nc2ccc(CS(C)(=O)=O)cc2)n1 | 4.91 | 0.46 | 1.42 | 6.2 | 19.9 | 4.1 | 20.6 | 79.7 | 97 | 0.52 | 1.63 | 1.67 | 13.6 | 3.76 | 4.94 | 0.64 | 4 | 2.7 | 2.84 | 1.76 |
| CNC(=O)c1cncc(/C=C/c2ccccc2C)c1 | 3.57 | 4.47 | 3.11 | 8.61 | 2.62 | 6.74 | 3.1 | -0.27 | 4.09 | -0.42 | 10.8 | 6.15 | 20.1 | 3.6 | 6.92 | 2.85 | 2.34 | 4.17 | 2.86 | 1.32 |
| Cc1nnc(-c2cccc(-c3ccc(C(=O)NCC4CC4)cc3)c2)o1 | 7.69 | 4.37 | 3.89 | 9.53 | 0.86 | 4.47 | -1.03 | 2.5 | 1.96 | 1.1 | 0.54 | 5.93 | 8.3 | 3.76 | 6.53 | 9.39 | 5.71 | 4.48 | 3.22 | 0.99 |
| CC(C)c1ccc(-c2cc(-c3c[nH]nc3-c3ccccn3)ccn2)cc1 | 2.93 | 0.48 | 0.41 | 2.65 | 1.71 | 1.37 | 5.15 | 0.03 | 3.63 | 1.14 | 1.91 | 2.47 | 4.67 | 1 | 2.04 | -0.15 | 1.37 | -0.94 | -0.37 | 0.84 |
| CCCNc1cccc(-n2ncc3c(N/N=C/c4ccncc4)ncnc32)c1 | 0.45 | -0.12 | 0.93 | 4 | 31.9 | 11.3 | 40.7 | 3.81 | 17.6 | 8.6 | 52.8 | 7.22 | 35.8 | 0.75 | -0.01 | 1.6 | 0.96 | 0.19 | 1.63 | 6.02 |
| O=C(O[C@H]1CN[C@H](C#Cc2cc3ncnc(Nc4ccc(OCc5cccc(F)c5)c(Cl)c4)c3s2)C1)N1CCOCC1 | 13.5 | 3.78 | 4.55 | 12.4 | -1.26 | 6.24 | 3.14 | 1.07 | 1.72 | 3.75 | 6.59 | 3.37 | 6.71 | 6.13 | 14.8 | 7.72 | 5.91 | 3.84 | 3.3 | 0.99 |
| CS(=O)(=O)CCNCc1ccc(-c2ccc3ncnc(Nc4ccc(OCc5cccc(C(F)(F)F)c5)cc4)c3c2)o1 | 2.96 | 5.06 | 6.5 | 7.15 | 1.14 | 8.65 | 15.4 | 3.92 | 9.05 | 2.75 | 0.05 | 9.32 | 11.7 | 18.2 | 11.6 | 11.2 | 3.04 | 1.51 | 3.38 | 1.71 |
